Experiments:
Assay in all cases: DAPPL (digital affinity profiling via proximity ligation, sequencing); 10 mM Tris-HCl pH 7.5, 50 mM NaCl, 1 mM DTT, 4% glycerol, room temperature, 30 min; GST-TFs on glutathione beads, 16-mer random dsDNA library, 0.1% formaldehyde crosslink after washing; high values mean tight binding
Conditions in all cases: protein: recombinant; tags: N-terminal GST; dsDNA, one strand shown
[1] = molecular target: T1, FLI1 (Homo sapiens, UniProt Q01543 1-452)
T1 sequence: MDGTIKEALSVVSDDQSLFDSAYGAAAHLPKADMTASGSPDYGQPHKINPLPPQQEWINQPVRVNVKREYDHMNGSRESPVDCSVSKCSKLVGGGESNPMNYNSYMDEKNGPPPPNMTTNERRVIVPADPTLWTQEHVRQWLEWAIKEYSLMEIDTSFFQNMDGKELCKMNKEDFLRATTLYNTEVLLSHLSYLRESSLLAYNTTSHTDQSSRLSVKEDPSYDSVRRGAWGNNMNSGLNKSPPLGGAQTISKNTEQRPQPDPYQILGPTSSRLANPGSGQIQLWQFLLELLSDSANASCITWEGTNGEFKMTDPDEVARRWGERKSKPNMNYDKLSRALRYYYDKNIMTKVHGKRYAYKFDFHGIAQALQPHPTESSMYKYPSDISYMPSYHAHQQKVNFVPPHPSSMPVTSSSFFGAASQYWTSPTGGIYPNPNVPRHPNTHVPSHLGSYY
Outline: (§1)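 Pools were built from human transcription factors expressed in yeast as GST fusions, captured on glutathione beads and DNA-barcoded, along with a tag-only sample. Incubation with 200 nmole of a 16-mer random double-stranded DNA library lasted 30 min at room temperature in Tris/NaCl/DTT/glycerol buffer, and was followed by washing, 0.1% formaldehyde crosslinking, proximity ligation, PCR amplification and Illumina NextSeq500 sequencing. Binding signal is the quotient of each hexamer's read frequency for a factor and its frequency for the tag-only sample.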

[2] = molecular target: T2, ELK1 (Homo sapiens, UniProt P19419 1-428)
T2 sequence: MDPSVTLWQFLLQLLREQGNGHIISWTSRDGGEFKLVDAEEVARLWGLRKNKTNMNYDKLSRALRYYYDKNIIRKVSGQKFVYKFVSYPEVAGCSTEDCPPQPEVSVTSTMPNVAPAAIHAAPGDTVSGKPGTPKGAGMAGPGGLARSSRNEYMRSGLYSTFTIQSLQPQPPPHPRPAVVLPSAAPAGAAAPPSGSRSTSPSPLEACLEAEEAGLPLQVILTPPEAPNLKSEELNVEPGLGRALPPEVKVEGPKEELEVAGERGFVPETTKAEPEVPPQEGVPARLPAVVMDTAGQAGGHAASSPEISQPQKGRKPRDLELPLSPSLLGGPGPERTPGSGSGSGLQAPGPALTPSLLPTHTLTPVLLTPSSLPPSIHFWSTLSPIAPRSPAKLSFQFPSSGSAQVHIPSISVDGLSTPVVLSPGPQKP
Outline: as §1

[3] = molecular target: T3, GABPA (Homo sapiens, UniProt Q06546 1-454)
T3 sequence: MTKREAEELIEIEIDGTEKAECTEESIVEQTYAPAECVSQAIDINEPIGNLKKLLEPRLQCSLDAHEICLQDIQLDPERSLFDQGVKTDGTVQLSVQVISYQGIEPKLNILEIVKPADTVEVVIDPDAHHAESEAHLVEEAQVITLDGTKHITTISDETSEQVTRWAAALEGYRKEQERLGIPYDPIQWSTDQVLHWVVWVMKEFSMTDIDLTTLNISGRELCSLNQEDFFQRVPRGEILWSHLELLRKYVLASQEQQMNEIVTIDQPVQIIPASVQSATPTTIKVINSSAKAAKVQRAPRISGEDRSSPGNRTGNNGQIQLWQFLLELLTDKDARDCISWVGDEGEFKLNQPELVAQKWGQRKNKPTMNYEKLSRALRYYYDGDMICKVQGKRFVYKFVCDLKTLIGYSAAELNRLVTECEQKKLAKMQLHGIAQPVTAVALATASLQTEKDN
Outline: as §1

[4] = molecular target: T4, ERG (Homo sapiens, UniProt P11308 1-479)
T4 sequence: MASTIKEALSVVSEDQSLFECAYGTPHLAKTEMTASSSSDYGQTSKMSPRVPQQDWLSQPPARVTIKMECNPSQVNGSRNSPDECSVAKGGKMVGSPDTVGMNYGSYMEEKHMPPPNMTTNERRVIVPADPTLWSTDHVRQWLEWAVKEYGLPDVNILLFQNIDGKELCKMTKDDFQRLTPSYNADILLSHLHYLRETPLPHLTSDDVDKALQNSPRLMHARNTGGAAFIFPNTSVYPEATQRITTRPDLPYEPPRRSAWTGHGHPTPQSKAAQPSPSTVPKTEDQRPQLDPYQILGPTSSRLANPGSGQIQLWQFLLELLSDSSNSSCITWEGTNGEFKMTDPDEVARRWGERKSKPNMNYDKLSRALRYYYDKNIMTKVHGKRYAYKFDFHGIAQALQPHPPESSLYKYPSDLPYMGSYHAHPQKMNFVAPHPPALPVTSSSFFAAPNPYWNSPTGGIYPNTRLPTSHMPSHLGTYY
Outline: as §1

[5] = molecular target: ELF1 (Homo sapiens, UniProt P32519 1-619)
Chain of ELF1 (P32519 whole entry): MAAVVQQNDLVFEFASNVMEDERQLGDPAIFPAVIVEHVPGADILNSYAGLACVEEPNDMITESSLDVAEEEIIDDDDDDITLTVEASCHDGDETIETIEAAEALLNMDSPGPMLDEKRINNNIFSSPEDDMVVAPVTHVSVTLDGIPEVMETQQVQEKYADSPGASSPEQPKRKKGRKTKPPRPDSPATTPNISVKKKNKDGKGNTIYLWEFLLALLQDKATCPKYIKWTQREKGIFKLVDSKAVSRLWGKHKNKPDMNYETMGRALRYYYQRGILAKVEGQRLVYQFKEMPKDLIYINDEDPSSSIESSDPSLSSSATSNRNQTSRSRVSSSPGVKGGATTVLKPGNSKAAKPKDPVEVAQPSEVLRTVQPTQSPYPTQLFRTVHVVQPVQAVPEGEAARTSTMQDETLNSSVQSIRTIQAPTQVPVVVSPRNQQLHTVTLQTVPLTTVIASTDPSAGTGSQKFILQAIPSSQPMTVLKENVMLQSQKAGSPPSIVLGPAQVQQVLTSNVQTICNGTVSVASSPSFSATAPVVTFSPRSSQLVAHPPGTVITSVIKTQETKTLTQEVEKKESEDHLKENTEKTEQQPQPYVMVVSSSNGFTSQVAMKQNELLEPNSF
Outline: as §1

[6] = molecular target: T5, EHF (Homo sapiens, UniProt Q9NZC4 1-300)
T5 sequence: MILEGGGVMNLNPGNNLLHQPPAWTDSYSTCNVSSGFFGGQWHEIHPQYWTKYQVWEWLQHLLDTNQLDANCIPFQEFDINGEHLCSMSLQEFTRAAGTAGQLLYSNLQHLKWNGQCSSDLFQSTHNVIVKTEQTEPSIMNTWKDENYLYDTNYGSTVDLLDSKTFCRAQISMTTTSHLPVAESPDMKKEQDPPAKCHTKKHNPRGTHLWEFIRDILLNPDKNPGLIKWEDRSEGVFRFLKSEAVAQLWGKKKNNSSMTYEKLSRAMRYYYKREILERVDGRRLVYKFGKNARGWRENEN
Outline: as §1

[7] = molecular target: SPI1 (Homo sapiens, UniProt P17947 1-270)
Outline: as §1

[8] = molecular target: SPIB (Homo sapiens, UniProt Q01892 1-262)
Chain of SPIB (Q01892 whole entry): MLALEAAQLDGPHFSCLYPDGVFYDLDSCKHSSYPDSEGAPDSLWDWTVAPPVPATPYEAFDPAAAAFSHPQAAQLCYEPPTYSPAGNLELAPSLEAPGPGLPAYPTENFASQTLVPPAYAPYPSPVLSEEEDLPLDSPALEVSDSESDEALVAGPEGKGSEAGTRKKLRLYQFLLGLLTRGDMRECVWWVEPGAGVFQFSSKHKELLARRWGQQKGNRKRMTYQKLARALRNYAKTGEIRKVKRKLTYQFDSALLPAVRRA
Outline: as §1

[9] = molecular target: T6, ELK3 (Homo sapiens, UniProt P41970 1-407)
T6 sequence: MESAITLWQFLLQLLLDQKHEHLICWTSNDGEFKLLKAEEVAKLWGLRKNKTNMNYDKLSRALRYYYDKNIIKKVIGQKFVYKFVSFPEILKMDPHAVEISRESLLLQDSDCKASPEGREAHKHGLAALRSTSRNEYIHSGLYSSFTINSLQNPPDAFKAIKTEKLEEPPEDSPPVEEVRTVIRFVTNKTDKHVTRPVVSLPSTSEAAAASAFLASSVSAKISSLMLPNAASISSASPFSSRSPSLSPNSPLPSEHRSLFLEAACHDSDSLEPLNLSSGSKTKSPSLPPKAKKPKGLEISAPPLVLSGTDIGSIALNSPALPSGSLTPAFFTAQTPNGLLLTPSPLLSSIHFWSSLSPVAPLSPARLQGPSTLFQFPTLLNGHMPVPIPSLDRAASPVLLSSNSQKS
Outline: as §1

| Sequence | binding signal [1] | binding signal [2] | binding signal [3] | binding signal [4] | binding signal [5] | binding signal [6] | binding signal [7] | binding signal [8] | binding signal [9] |
| --- | --- | --- | --- | --- | --- | --- | --- | --- | --- |
| AACCTA | 1.03 fold enrichment (6-mer frequency, TF over GST control) | 1.08 fold enrichment (6-mer frequency, TF over GST control) | 1.1 fold enrichment (6-mer frequency, TF over GST control) | 1.01 fold enrichment (6-mer frequency, TF over GST control) | 1.1 fold enrichment (6-mer frequency, TF over GST control) | 1.11 fold enrichment (6-mer frequency, TF over GST control) | 1.08 fold enrichment (6-mer frequency, TF over GST control) | 1.1 fold enrichment (6-mer frequency, TF over GST control) | 1.1 fold enrichment (6-mer frequency, TF over GST control) |
| TAACAA | 1.22 fold enrichment (6-mer frequency, TF over GST control) | 1.22 fold enrichment (6-mer frequency, TF over GST control) | 1.14 fold enrichment (6-mer frequency, TF over GST control) | 1.18 fold enrichment (6-mer frequency, TF over GST control) | 1.2 fold enrichment (6-mer frequency, TF over GST control) | 1.19 fold enrichment (6-mer frequency, TF over GST control) | 1.14 fold enrichment (6-mer frequency, TF over GST control) | 1.13 fold enrichment (6-mer frequency, TF over GST control) | 1.34 fold enrichment (6-mer frequency, TF over GST control) |
| GGTATT | 1.2 fold enrichment (6-mer frequency, TF over GST control) | 1.17 fold enrichment (6-mer frequency, TF over GST control) | 1.23 fold enrichment (6-mer frequency, TF over GST control) | 1.24 fold enrichment (6-mer frequency, TF over GST control) | 1.18 fold enrichment (6-mer frequency, TF over GST control) | 1.19 fold enrichment (6-mer frequency, TF over GST control) | 1.16 fold enrichment (6-mer frequency, TF over GST control) | 1.2 fold enrichment (6-mer frequency, TF over GST control) | 1.15 fold enrichment (6-mer frequency, TF over GST control) |
| CTCTGT | 1.5 fold enrichment (6-mer frequency, TF over GST control) | 1.39 fold enrichment (6-mer frequency, TF over GST control) | 1.33 fold enrichment (6-mer frequency, TF over GST control) | 1.29 fold enrichment (6-mer frequency, TF over GST control) | 1.5 fold enrichment (6-mer frequency, TF over GST control) | 1.44 fold enrichment (6-mer frequency, TF over GST control) | 1.34 fold enrichment (6-mer frequency, TF over GST control) | 1.36 fold enrichment (6-mer frequency, TF over GST control) | 1.19 fold enrichment (6-mer frequency, TF over GST control) |
| TGCTAG | 1.11 fold enrichment (6-mer frequency, TF over GST control) | 1.08 fold enrichment (6-mer frequency, TF over GST control) | 1.08 fold enrichment (6-mer frequency, TF over GST control) | 1.11 fold enrichment (6-mer frequency, TF over GST control) | 1.16 fold enrichment (6-mer frequency, TF over GST control) | 1.1 fold enrichment (6-mer frequency, TF over GST control) | 1.2 fold enrichment (6-mer frequency, TF over GST control) | 1.19 fold enrichment (6-mer frequency, TF over GST control) | 1.03 fold enrichment (6-mer frequency, TF over GST control) |
| CTGGCT | 1.33 fold enrichment (6-mer frequency, TF over GST control) | 1.31 fold enrichment (6-mer frequency, TF over GST control) | 1.37 fold enrichment (6-mer frequency, TF over GST control) | 1.3 fold enrichment (6-mer frequency, TF over GST control) | 1.25 fold enrichment (6-mer frequency, TF over GST control) | 1.26 fold enrichment (6-mer frequency, TF over GST control) | 1.18 fold enrichment (6-mer frequency, TF over GST control) | 1.22 fold enrichment (6-mer frequency, TF over GST control) | 1.12 fold enrichment (6-mer frequency, TF over GST control) |
| CTTAGG | 1.1 fold enrichment (6-mer frequency, TF over GST control) | 1.12 fold enrichment (6-mer frequency, TF over GST control) | 1.15 fold enrichment (6-mer frequency, TF over GST control) | 1.19 fold enrichment (6-mer frequency, TF over GST control) | 1.17 fold enrichment (6-mer frequency, TF over GST control) | 1.14 fold enrichment (6-mer frequency, TF over GST control) | 1.09 fold enrichment (6-mer frequency, TF over GST control) | 1.08 fold enrichment (6-mer frequency, TF over GST control) | 1.05 fold enrichment (6-mer frequency, TF over GST control) |
| TACATG | 1.24 fold enrichment (6-mer frequency, TF over GST control) | 1.09 fold enrichment (6-mer frequency, TF over GST control) | 1.14 fold enrichment (6-mer frequency, TF over GST control) | 1.2 fold enrichment (6-mer frequency, TF over GST control) | 1.27 fold enrichment (6-mer frequency, TF over GST control) | 1.18 fold enrichment (6-mer frequency, TF over GST control) | 1.26 fold enrichment (6-mer frequency, TF over GST control) | 1.16 fold enrichment (6-mer frequency, TF over GST control) | 1.3 fold enrichment (6-mer frequency, TF over GST control) |
